GalR3 antag: antagonists of human GalR3; O60755; AID 651719; inhibition, % at 3 µM; HEK293 GalR3-CNG cAMP membrane potential fluorescence; galR3 body fused to GalR1 C-terminus; actives 0.44% (n = 360,000);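 active means inhibition above the screen-wide average plus 3 SD, cut at about 13% in these data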;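 further: forskolin and galanin both at EC90 stimulate the cells; cAMP rise reported by CNG channel membrane potential dye signal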
Gli-Sufu block: Gli-Sufu pathway antagonism. inhibition, % at 5 µM. actives 0.74% (n = 340,000). Sufu-KO-LIGHT fibroblasts, Gli luciferase reporter luminescence;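 active means inhibition above about 55%, limit read from the data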
FXN GAA850 act: frataxin GAA850 promoter activation; HEK293 lucGAA850 FXN promoter luciferase reporter, 24 h; percent of 10 µM SAHA response; activation, % at 6 µM; actives 0.56% (n = 360,000);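 active means activation above the average of all compounds screened plus 3 SD, cutoff fixed separately per campaign, cut at about 7.5% in these data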
Cardio protect: modulators protecting cardiomyocytes from myocardial damage; H9c2 cardiomyocytes, H2O2 injury protection, ATPLite, 2 h; protection from H2O2 cell death, % at 20 µM; actives 0.63% (n = 360,000); AID 588492;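 active means compounds giving at least 50% protection of heart cells from peroxide-induced death in the single-dose screen, raw or plate-pattern-corrected value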
SMARCA2 activ: SMARCA2 function activation, primary screen | activation, % at 9.1 µM | actives 1% (n = 370,000) | AID 652017 | MG213 cells, MMTV-luciferase reporter, dexamethasone, overnight; in the data active means activation above about 7.8%
NR2F2 inh: blocks human COUP-TFII nuclear receptor; AID 686940; actives 0.7% (n = 370,000); HEK293T NGFI-A luciferase reporter, luminescence; inhibition, % at 8.6 µM;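 active means inhibition above a per-plate cutoff, mean inhibition of test wells between control levels plus 3 SD, cut at about 38% in these data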;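 further: cells cotransfected with COUP-TFII expression vector driving the NGFI-A reporter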
Target sequence (P24468 whole entry, looked up): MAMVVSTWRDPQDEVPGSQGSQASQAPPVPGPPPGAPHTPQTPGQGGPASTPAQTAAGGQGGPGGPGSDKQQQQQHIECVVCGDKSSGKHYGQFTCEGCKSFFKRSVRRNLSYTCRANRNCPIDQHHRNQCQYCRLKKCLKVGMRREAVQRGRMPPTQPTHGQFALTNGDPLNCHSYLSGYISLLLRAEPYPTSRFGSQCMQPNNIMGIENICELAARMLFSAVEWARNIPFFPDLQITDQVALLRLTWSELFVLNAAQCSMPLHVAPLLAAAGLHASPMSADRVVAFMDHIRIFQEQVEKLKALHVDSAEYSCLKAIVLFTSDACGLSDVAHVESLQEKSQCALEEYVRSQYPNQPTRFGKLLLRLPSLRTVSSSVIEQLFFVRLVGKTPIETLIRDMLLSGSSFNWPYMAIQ
GalR3 conf: GalR3 (human) antagonism, confirmation; shares compounds with GalR3 antag; HEK293 GalR3 CNG cAMP biosensor, membrane potential fluorescence; galR3 fused to GalR1 carboxy tail; challenged with forskolin and galanin at EC90; inhibition, % at 3 µM; actives 59% (n = 1,600); AID 652245;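 active means inhibition above the primary screen's cutoff, the mean inhibition of all screened compounds plus 3 SD, cut at about 13% in these data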
HEK-CNG parental: acts as nonspecific agonist in parental HEK-CNG cells. shares compounds with GalR3 antag. activation, % at 3 µM. AID 652268. HEK293-CNG parental cells, cAMP membrane potential fluorescence; normalised: DMSO wells 0%, forskolin wells 100%. actives 10% (n = 1,600); in the data active means activation above about 1.3%
Numbers stand for hits; . = inactive; / = no result given. Sampled rows, rich in hits. Any-hit rate of the full collection: about 3.4%.

SMILES	GalR3 antag	Gli-Sufu block	FXN GAA850 act	Cardio protect	SMARCA2 activ	NR2F2 inh	GalR3 conf	HEK-CNG parental
Cc1ccc(NC(=O)c2ccccc2NS(=O)(=O)c2ccc(Cl)s2)cc1	16.7	.	.	.	.	.	33.2	.
COCCCNC(=O)c1cc2cc(Br)ccc2oc1=O	33.6	.	.	.	.	.	.	.
COc1ccc(-c2cc(-c3n[nH]c(=S)n3-c3ccccc3OC)[nH]n2)cc1	22.1	.	.	.	.	.	16.9	.
CC(C)CC(c1nnnn1C(C)C)N1CCN(c2ccccc2)CC1 (centres undefined)	/	.	.	.	.	.	.	6.9
COc1cc(OC)cc(C(=O)NCC(=O)NCCN2C(=O)S/C(=C\c3ccc4c(c3)OCO4)C2=O)c1	13.0	.	.	.	.	.	.	.
OC(c1cccc(Cl)c1)c1nc(-c2csc3ccccc23)cs1 (centres undefined)	.	/	.	.	.	.	/	/
COc1ccccc1CNC(=S)NC1CCCCC1	13.7	.	.	.	.	.	.	.
COc1ccc(-c2nc3cc(NC(=O)Cc4ccc(OC)c(OC)c4)ccc3o2)cc1	37.6	.	.	.	.	.	.	.
CCOC(=O)c1ccc(NC(=O)Nc2nncs2)cc1	14	/	.	.	.	.	20	1.4
Cc1c(C)c2cc(Cl)c(OCC(=O)Nc3ccccn3)cc2oc1=O	.	/	.	.	.	.	/	/
COc1ccc2nc(/N=C(\N)NC(=O)C(C)(C)C)nc(C)c2c1	.	.	.	.	.	.	/	/
Cc1ccnc(SCC(=O)Nc2sc3c(c2C#N)CCCC3)n1	43	.	.	.	.	.	95	.
Cc1cc(=O)[nH]c(SCC(=O)c2ccc3c(c2)NC(=O)CO3)n1	15	.	.	.	.	.	.	.
COc1ccc(C(=O)Nc2ccccc2C(=O)NC(Cc2ccc(O)cc2)C(=O)NNC(=O)c2ccccc2)cc1 (centres undefined)	13	.	.	.	.	.	.	.
C/C(=N\O)c1ccco1	/	.	.	.	.	.	.	.
Cc1c(-c2nc3ccccc3[nH]2)cnn1C	.	.	.	.	.	.	/	/
COc1ccc(-c2nc(C#N)c(NCc3ccc(F)cc3)o2)cc1OC	13.4	.	.	.	.	.	25.0	.
CC(=O)Nc1ccc(NC(=O)C2CC(=O)N(C(C)C)C2)cc1 (centres undefined)	.	.	.	.	.	.	/	/
COc1ccc(CNC(=O)[C@@H](C)NC(=O)[C@@H]2Cc3ccccc3CN2)cc1	20	.	.	.	.	.	.	.
O=C(c1c(Cl)nc2sccn12)N1CCN(c2cccc(Cl)c2)CC1	.	.	.	.	.	.	/	/
COc1ccc(NC(=O)c2ccc(-c3c(C)noc3C)c3ccoc23)cn1	44.0	/	.	.	.	.	.	.
CC1CCN(CCCNC(=O)c2cn(C)c3ccc(S(=O)(=O)N4CCCC4)cc3c2=O)CC1	14.7	.	.	.	.	.	.	.
CC(/C=N/NC(=O)c1n[nH]c2c1CCC2)=C\c1ccccc1	.	.	.	.	.	.	/	/
O=c1cc(-c2ccccc2)nc(SCCOc2ccccc2Cl)[nH]1	13	.	.	.	.	.	.	.
Cc1ccc2c(c1)-n1c(nc3ccc(C)cc3c1=O)C(Cc1ccc(O)cc1)NC2=O (centres undefined)	.	/	/	/	.	.	/	/
SMILES	GalR3 antag	Gli-Sufu block	FXN GAA850 act	Cardio protect	SMARCA2 activ	NR2F2 inh	GalR3 conf	HEK-CNG parental
COc1ccc2nc(SCC(=O)N3CCN(c4ccc(F)cc4)CC3)c(C#N)cc2c1	.	.	.	.	.	.	/	/
O=C(Nc1ccncc1)c1ccc2c(c1)C(=O)N(C1CCCCC1)C2=O	46	.	.	.	.	.	57	.
CCOC(=O)C1CCN(S(=O)(=O)c2ccc3c(c2)CC(C)N3C(=O)C2CC2)CC1 (centres undefined)	17.2	.	.	.	.	.	.	.
COc1ccc(NC(=O)Cn2nc(C(=O)O)c3ccccc3c2=O)cc1Cl	12.7	.	.	.	.	.	.	.
C[C@H](NCCc1ccc(O)cc1)[C@H](O)c1ccc(O)cc1	38.8	.	.	.	.	.	62.4	.
CCC(NC(=S)NCc1ccc(F)cc1)c1ccccc1 (centres undefined)	.	.	.	.	.	.	/	/
Cc1nn(C)c(C)c1NC(=O)COc1ccc(F)cc1Br	.	.	.	.	.	.	/	/
CC1CCN(C(=O)c2[nH]cnc2C(=O)NCc2ccccc2)CC1	/	.	.	.	.	.	.	.
CCN(CC)CC(=O)Nc1scc2c1c(=O)oc1ccccc12	.	.	.	.	.	.	/	/
COc1ccccc1-c1cc(NC(C)=O)c2ncc(-c3ccc(S(C)(=O)=O)cc3)n2c1	.	/	.	.	.	.	/	/
COc1cccc(-c2c(C(=O)N/N=C/c3sccc3C)nnn2-c2nonc2N)c1	/	.	.	.	.	.	.	.
Cc1ccc(C(=O)C[n+]2ccc3ccccc3c2)cc1	.	.	.	.	.	.	/	/
C=CCNc1ncnc2c1ncn2C1OC(CO)C(O)C1O (centres undefined)	98.8	.	.	.	.	.	99.3	.
Cc1ccc(NC2CC(C)NC(=S)N2)cc1 (centres undefined)	.	.	.	.	.	.	/	/
Cc1cc(C)cc(C(=O)OCCN(C)C2CN(Cc3cn(Cc4ccccc4C(F)(F)F)nn3)S(=O)(=O)C2)c1 (centres undefined)	/	/	/	/	.	.	/	/
CCOC(=O)C1CN(S(=O)(=O)c2ccccc2)c2cc(S(=O)(=O)CC)ccc2O1 (centres undefined)	.	.	.	.	.	.	/	/
COc1ccc(OCC2CN(C3CCCC3)S(=O)(=O)CCO2)cc1 (centres undefined)	.	/	/	/	.	.	/	/
N#CCC[C@H]1CC[C@]2(CCCN(C(=O)c3ccno3)C2)O1	/	/	/	/	.	.	/	/
CC1CCCCN1S(=O)(=O)c1ccc(S(=O)(=O)N(Cc2ccccc2)Cc2ccco2)cc1 (centres undefined)	12.8	.	.	.	.	.	.	.
N/C(=N\OC(=O)c1cccc(Cl)c1)c1cccnc1	/	.	.	.	.	.	.	.
COc1cccc(-n2c(C)c(C(C)=O)c(C(C)=O)c2C)c1	14.6	.	.	.	.	.	.	.
Cc1ccc(/C=C/C(=O)Nc2ccc(S(=O)(=O)Nc3ncccn3)cc2)cc1	13.1	.	.	.	.	.	.	.

Source: PubChem BioAssay (several laboratories)
